The source of these data is ChEMBL document CHEMBL1961873, “Compounds: GSK PKIS; Assays: Nanosyn kinase panel” (2012).

Sequence of Angiopoietin-1 receptor (Homo sapiens) (Q02763 whole entry): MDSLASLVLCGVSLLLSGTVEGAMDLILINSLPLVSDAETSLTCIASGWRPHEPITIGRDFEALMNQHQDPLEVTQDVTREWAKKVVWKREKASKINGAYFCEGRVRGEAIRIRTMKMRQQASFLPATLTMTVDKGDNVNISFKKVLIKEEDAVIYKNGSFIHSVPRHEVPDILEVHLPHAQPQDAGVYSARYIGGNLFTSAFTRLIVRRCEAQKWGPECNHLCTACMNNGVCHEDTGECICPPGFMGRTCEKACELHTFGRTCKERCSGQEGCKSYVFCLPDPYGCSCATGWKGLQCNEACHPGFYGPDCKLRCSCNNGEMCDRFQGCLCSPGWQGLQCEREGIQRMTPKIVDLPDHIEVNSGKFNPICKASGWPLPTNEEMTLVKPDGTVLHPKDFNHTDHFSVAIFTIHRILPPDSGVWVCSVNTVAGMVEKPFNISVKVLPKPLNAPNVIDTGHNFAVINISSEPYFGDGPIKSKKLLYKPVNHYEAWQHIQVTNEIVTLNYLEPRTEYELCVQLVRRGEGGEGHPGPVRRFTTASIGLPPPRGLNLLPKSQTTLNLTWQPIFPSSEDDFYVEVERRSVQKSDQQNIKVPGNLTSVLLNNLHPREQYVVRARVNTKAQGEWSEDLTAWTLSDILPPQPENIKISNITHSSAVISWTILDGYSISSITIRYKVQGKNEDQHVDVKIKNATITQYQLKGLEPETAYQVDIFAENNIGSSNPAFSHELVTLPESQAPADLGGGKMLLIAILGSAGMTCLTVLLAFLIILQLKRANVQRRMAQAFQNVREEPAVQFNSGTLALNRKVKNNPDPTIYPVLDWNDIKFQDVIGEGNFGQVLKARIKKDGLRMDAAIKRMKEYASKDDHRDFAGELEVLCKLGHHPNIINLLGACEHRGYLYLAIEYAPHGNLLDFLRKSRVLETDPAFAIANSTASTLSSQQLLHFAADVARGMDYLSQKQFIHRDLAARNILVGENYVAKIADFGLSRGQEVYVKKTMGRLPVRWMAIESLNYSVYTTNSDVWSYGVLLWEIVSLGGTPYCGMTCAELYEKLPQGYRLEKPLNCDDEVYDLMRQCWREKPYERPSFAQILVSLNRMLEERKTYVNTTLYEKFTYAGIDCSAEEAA

The first test concerns the target Angiopoietin-1 receptor (Homo sapiens) (UniProt Q02763). The settings on record: at 1 µM.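 Further: reported value is the mean TIE2 inhibition from the GSK PKIS dataset.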
For the molecule `COc1cccc(-n2cnc3c(N/N=C/c4ccncc4)ncnc32)c1`, the inhibition turned out to be 9.67%.

Turning to `Fc1ccc(-c2ncn(C3CCNCC3)c2-c2ccnc(Oc3ccc(F)c(F)c3)n2)cc1`, the inhibition worked out at 3.09%.

Turning to `Cc1ccc(C(=O)NC2CCC2)cc1-c1ccc(C(=O)NCC2CC2)cc1`, the inhibition was found to be 1.2%.

As to `C[C@@H](Oc1cc(-n2cnc3ccc(OC4CCN(C)CC4)cc32)sc1C(N)=O)c1ccccc1Cl`, the inhibition turned out to be 11.9%.

Turning to `CCS(=O)(=O)c1ccc(OC)c(Nc2ncc(-c3ccccc3Cl)o2)c1`, the inhibition was 7.52%.

In the case of `CCC(=O)Nc1ccc(C)c(-c2ccc(C(=O)NCC3CC3)cc2)c1`, the inhibition was determined as 6.22%.

`O=C(Nc1n[nH]c2cc(-c3cc(F)ccc3F)ccc12)C1CC1`: the inhibition was determined as 9.26%.

In the case of `O=C1NC(=O)C(c2cccc(Cl)c2)=C1Nc1ccc(Cl)c(C(=O)O)c1`, the inhibition is 4.22%.

Consider `CS(=O)(=O)CCNCc1ccc(-c2ccc3ncnc(Nc4ccc(OCc5ccccc5)c(Br)c4)c3c2)o1`, for which the inhibition was 4.68%.

In the case of `COc1ccc2ncn(-c3cc(O[C@H](C)c4ccccc4Cl)c(C(N)=O)s3)c2c1`, the inhibition came to 7.48%.

For `Cc1ccc(C(=O)NC(C)C)cc1-c1ccc(C(=O)NCC2CC2)cc1`, the inhibition is -0.28%.

As to `O=C(Nc1ccc(Oc2ccc3[nH]c(NC(=O)c4ccccc4)nc3c2)cc1)Nc1cc(C(F)(F)F)ccc1F`, the inhibition came out at 60.5%.

In the case of `C[C@@H](Oc1cc(-n2cnc3ccc(OCC4CCN(C)CC4)cc32)sc1C(N)=O)c1ccccc1Cl`, the inhibition came to 19.8%.

`COc1ccc2cc(-c3c(-c4ccncc4)nc(-c4ccc([S+](C)[O-])cc4C)n3C)ccc2c1` (stereo not drawn): the inhibition came out at 82.2%.

Turning to `CCc1ccc(Oc2nccc(-c3c(-c4ccc(F)cc4)ncn3C3CCNCC3)n2)cc1`, the inhibition was determined as 4.41%.

As to `O=C(NCC1CC1)c1ccc(-c2cccc(C(=O)NC3CC3)c2)cc1`, the inhibition was determined as 6.47%.

For the molecule `CS(=O)(=O)CCNCc1cc(-c2cc3c(Nc4ccc(OCc5cccc(F)c5)c(Cl)c4)ncnc3s2)cs1`, the inhibition worked out at 10.7%.

For the molecule `Fc1ccc(-c2ncn(C3CCNCC3)c2-c2ccnc(Oc3ccc4c(c3)OCO4)n2)cc1`, the inhibition was determined as 12.3%.

As for `NS(=O)(=O)c1ccc(N/N=C2\C(=O)Nc3ccc(C(=O)NCCCn4ccnc4)cc32)cc1`, the inhibition was 5.99%.

`NC(=O)Cc1ccccc1Oc1nccc(-c2c(-c3ccc(F)cc3)ncn2C2CCNCC2)n1`: the inhibition came out at 4.3%.

For `COc1cccc(/C=N/Nc2ncnc3c2cnn3-c2cccc(OC)c2)c1`, the inhibition was 4.37%.

Turning to `COc1ccc(-c2ccc3c(NC(=O)C4CC4)n[nH]c3n2)cc1`, the inhibition was determined as 5.88%.

For `Fc1ccc(-c2ncn(CCCN3CCOCC3)c2-c2ccncc2)cc1`, the inhibition is 1.99%.

As for `Fc1ccc(-c2c(-c3ccncc3)nc3n2CCS3)cc1`, the inhibition was 4.78%.

As for `CN(C)c1ccc2c(c1)/C(=C/Nc1ccc(S(N)(=O)=O)cc1)C(=O)N2`, the inhibition was determined as 5.59%.

Take `c1ccc(-c2n[nH]cc2-c2ccnc(-c3ccc(OCCN4CCOCC4)cc3)c2)nc1`: the inhibition worked out at 7.13%.

In the case of `COC(=O)Nc1nc2ccc(Sc3ccc(NC(=O)Nc4cc(C(F)(F)F)ccc4F)cc3)cc2[nH]1`, the inhibition stood at 70.7%.

Consider `COc1cc(Nc2ncc(-c3ccccc3)o2)cc(OC)c1OC`, for which the inhibition amounted to 5.14%.

As for `Fc1ccc(-c2nc3n(c2-c2ccncc2)CCS3)cc1`, the inhibition was determined as 5.76%.

With `C#Cc1cccc(Nc2ncnc3ccc(OCCCCNCCS(C)(=O)=O)cc23)c1`, the inhibition came out at 12.5%.

`COc1ccc(C2=C(N3CCc4ccccc43)C(=O)NC2=O)cc1`: the inhibition was 3.07%.

For the molecule `COc1cc(N2CCN(C(C)C)CC2)ccc1Nc1nc(Nc2ccc(F)cc2C(=O)NC[C@@H](O)CO)c2cc[nH]c2n1`, the inhibition came out at 6.08%.

As for `Fc1ccc(-c2ncn(C3CCNCC3)c2-c2ccnc(Oc3ccc(Oc4ccccc4)cc3)n2)cc1`, the inhibition stood at 4.32%.

As for `CCc1cccc(CC)c1/C=C/c1cncc(C(=O)NC)c1`, the inhibition turned out to be 3.17%.

In another test the target is T1, Non-receptor tyrosine-protein kinase TNK1 (Homo sapiens) (UniProt Q13470).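 Further: reported values are mean inhibition figures.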
T1 sequence (whole entry): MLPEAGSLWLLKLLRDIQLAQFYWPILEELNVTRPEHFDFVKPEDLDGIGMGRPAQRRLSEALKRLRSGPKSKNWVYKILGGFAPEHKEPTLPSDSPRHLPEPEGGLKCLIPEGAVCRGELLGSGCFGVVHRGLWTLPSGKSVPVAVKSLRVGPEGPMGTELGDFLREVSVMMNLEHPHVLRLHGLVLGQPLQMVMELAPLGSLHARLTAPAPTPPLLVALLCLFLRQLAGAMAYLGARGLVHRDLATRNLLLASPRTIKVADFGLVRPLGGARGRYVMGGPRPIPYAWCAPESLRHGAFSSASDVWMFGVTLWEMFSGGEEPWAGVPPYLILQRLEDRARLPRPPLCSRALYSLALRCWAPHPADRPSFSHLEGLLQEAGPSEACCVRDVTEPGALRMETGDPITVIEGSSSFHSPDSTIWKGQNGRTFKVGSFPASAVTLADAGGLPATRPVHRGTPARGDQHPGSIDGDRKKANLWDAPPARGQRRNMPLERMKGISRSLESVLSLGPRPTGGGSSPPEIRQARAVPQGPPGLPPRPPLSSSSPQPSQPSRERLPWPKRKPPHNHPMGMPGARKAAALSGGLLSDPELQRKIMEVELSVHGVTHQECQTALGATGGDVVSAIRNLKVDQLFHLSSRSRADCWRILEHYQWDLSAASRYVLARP
The settings on record: at 0.1 µM.
Turning to `COc1cccc(-n2cnc3c(N/N=C/c4ccncc4)ncnc32)c1`, the inhibition came out at 1.98%.

For the molecule `Fc1ccc(-c2ncn(C3CCNCC3)c2-c2ccnc(Oc3ccc(F)c(F)c3)n2)cc1`, the inhibition came out at 0.22%.

`Cc1ccc(C(=O)NC2CCC2)cc1-c1ccc(C(=O)NCC2CC2)cc1`: the inhibition was -0.31%.

Regarding `C[C@@H](Oc1cc(-n2cnc3ccc(OC4CCN(C)CC4)cc32)sc1C(N)=O)c1ccccc1Cl`, the inhibition was determined as 3.41%.

As for `CCS(=O)(=O)c1ccc(OC)c(Nc2ncc(-c3ccccc3Cl)o2)c1`, the inhibition amounted to 16.9%.

Turning to `CCC(=O)Nc1ccc(C)c(-c2ccc(C(=O)NCC3CC3)cc2)c1`, the inhibition was -0.12%.

For the molecule `O=C(Nc1n[nH]c2cc(-c3cc(F)ccc3F)ccc12)C1CC1`, the inhibition was determined as 1.68%.

For `O=C1NC(=O)C(c2cccc(Cl)c2)=C1Nc1ccc(Cl)c(C(=O)O)c1`, the inhibition is 0.16%.

For the molecule `CS(=O)(=O)CCNCc1ccc(-c2ccc3ncnc(Nc4ccc(OCc5ccccc5)c(Br)c4)c3c2)o1`, the inhibition is 0.59%.

With `COc1ccc2ncn(-c3cc(O[C@H](C)c4ccccc4Cl)c(C(N)=O)s3)c2c1`, the inhibition turned out to be 3.02%.

`Cc1ccc(C(=O)NC(C)C)cc1-c1ccc(C(=O)NCC2CC2)cc1`: the inhibition was -4.74%.

As for `O=C(Nc1ccc(Oc2ccc3[nH]c(NC(=O)c4ccccc4)nc3c2)cc1)Nc1cc(C(F)(F)F)ccc1F`, the inhibition was determined as 4.53%.

Turning to `C[C@@H](Oc1cc(-n2cnc3ccc(OCC4CCN(C)CC4)cc32)sc1C(N)=O)c1ccccc1Cl`, the inhibition turned out to be 7.13%.

With `COc1ccc2cc(-c3c(-c4ccncc4)nc(-c4ccc([S+](C)[O-])cc4C)n3C)ccc2c1` (stereo not drawn), the inhibition was -3.02%.

With `CCc1ccc(Oc2nccc(-c3c(-c4ccc(F)cc4)ncn3C3CCNCC3)n2)cc1`, the inhibition stood at 1.24%.

On to `O=C(NCC1CC1)c1ccc(-c2cccc(C(=O)NC3CC3)c2)cc1`, for which the inhibition was found to be 1.89%.

In the case of `CS(=O)(=O)CCNCc1cc(-c2cc3c(Nc4ccc(OCc5cccc(F)c5)c(Cl)c4)ncnc3s2)cs1`, the inhibition was 1.8%.

As for `Fc1ccc(-c2ncn(C3CCNCC3)c2-c2ccnc(Oc3ccc4c(c3)OCO4)n2)cc1`, the inhibition is 3.93%.

Regarding `NS(=O)(=O)c1ccc(N/N=C2\C(=O)Nc3ccc(C(=O)NCCCn4ccnc4)cc32)cc1`, the inhibition worked out at 6.1%.

As to `NC(=O)Cc1ccccc1Oc1nccc(-c2c(-c3ccc(F)cc3)ncn2C2CCNCC2)n1`, the inhibition was -0.61%.

With `COc1cccc(/C=N/Nc2ncnc3c2cnn3-c2cccc(OC)c2)c1`, the inhibition came out at 0.36%.

In the case of `COc1ccc(-c2ccc3c(NC(=O)C4CC4)n[nH]c3n2)cc1`, the inhibition came to 1.34%.

`Fc1ccc(-c2ncn(CCCN3CCOCC3)c2-c2ccncc2)cc1`: the inhibition was determined as 0.29%.

As for `Fc1ccc(-c2c(-c3ccncc3)nc3n2CCS3)cc1`, the inhibition came out at 0.74%.

For the molecule `CN(C)c1ccc2c(c1)/C(=C/Nc1ccc(S(N)(=O)=O)cc1)C(=O)N2`, the inhibition came out at 0.71%.

Consider `c1ccc(-c2n[nH]cc2-c2ccnc(-c3ccc(OCCN4CCOCC4)cc3)c2)nc1`, for which the inhibition was 0.24%.

For the molecule `COC(=O)Nc1nc2ccc(Sc3ccc(NC(=O)Nc4cc(C(F)(F)F)ccc4F)cc3)cc2[nH]1`, the inhibition amounted to 2.15%.

Regarding `COc1cc(Nc2ncc(-c3ccccc3)o2)cc(OC)c1OC`, the inhibition was 4.15%.

On to `Fc1ccc(-c2nc3n(c2-c2ccncc2)CCS3)cc1`, for which the inhibition turned out to be 1.24%.

On to `C#Cc1cccc(Nc2ncnc3ccc(OCCCCNCCS(C)(=O)=O)cc23)c1`, for which the inhibition was 2.31%.

On to `COc1ccc(C2=C(N3CCc4ccccc43)C(=O)NC2=O)cc1`, for which the inhibition amounted to 4.3%.

With `COc1cc(N2CCN(C(C)C)CC2)ccc1Nc1nc(Nc2ccc(F)cc2C(=O)NC[C@@H](O)CO)c2cc[nH]c2n1`, the inhibition was found to be 14.7%.

For the molecule `Fc1ccc(-c2ncn(C3CCNCC3)c2-c2ccnc(Oc3ccc(Oc4ccccc4)cc3)n2)cc1`, the inhibition was 2.72%.

For the molecule `CCc1cccc(CC)c1/C=C/c1cncc(C(=O)NC)c1`, the inhibition stood at 5.96%.

The term inhibition denotes the relative decrease from the control value, in per cent.
